Source: PubChem BioAssay AID2235 (The Scripps Research Institute Molecular Screening Center, 2010)
Among all 320,000 compounds or so, about 2,800 (0.88%) were called active.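 The calls were made as follows: active = inhibition above the mean inhibition of all tested compounds plus 3 SD, computed separately for each screening campaign (cut at about 15% in these data); inactive = the rest.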 The list comes from a sample in which actives are over-represented; it also holds similar structures and randomly drawn compounds.

target: Serine/threonine-protein phosphatase PP1-alpha catalytic subunit (Homo sapiens) (UniProt P62136); assay: PP1-alpha phosphatase inhibitors, primary screen, counter-screen for PP5 inhibitor project, biochemical, fluorescence, OMFP substrate, single point (AID 2235); details: purified PP1alpha, at 6.7 µM, active compounds read high
Sequence (P62136 whole entry, looked up): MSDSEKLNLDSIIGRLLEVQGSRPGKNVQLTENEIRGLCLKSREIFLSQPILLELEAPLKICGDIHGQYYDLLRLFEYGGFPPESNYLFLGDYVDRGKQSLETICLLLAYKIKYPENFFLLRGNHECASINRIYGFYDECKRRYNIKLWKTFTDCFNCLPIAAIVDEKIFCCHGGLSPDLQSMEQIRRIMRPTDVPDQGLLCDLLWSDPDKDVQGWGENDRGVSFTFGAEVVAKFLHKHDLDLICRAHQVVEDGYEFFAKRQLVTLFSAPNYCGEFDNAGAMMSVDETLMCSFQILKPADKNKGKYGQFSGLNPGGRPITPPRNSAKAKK

SMILES | inhibition
COc1cc(Br)c(-c2sc(Nc3ccccc3)n[n+]2-c2ccccc2)cc1OC | -0.57% (inactive)
CCc1ccc(-c2nn(-c3ccccc3C)cc2C(=O)N2CCN(C3CCS(=O)(=O)C3)CC2)cc1 (centres undefined) | -1.65% (inactive)
Cc1ccc(N=C2NC(=O)/C(=C/C=C/c3ccco3)S2)cc1C | 16.1% (active)
C=CCn1c(=NC(=O)c2ccc(S(=O)(=O)N3CCCC3)cc2)sc2cc(NC(C)=O)ccc21 | 21.1% (active)
Fc1ccc(/C=N/n2c(COc3ccccc3)n[nH]c2=S)cc1 | 1.88% (inactive)
O=C(CCC1CCCC1)N=C1SC2CS(=O)(=O)CC2N1Cc1ccccc1 (centres undefined) | 5.06% (inactive)
C=CCN(CC=C)S(=O)(=O)c1ccc(C(=O)Nc2sc3c(c2C(N)=O)CCCCC3)cc1 | -0.71% (inactive)
COc1ccc(C2CC(c3cccs3)=NN2C(=O)CCC(=O)O)cc1OC (centres undefined) | 0.57% (inactive)
COc1ccc(NS(=O)(=O)c2cc(NC(=O)C3CCCCC3)ccc2N2CCOCC2)cc1 | 0.37% (inactive)
CCN(c1ccccc1)S(=O)(=O)c1ccc(C(=O)Nc2nccs2)cc1 | 1.49% (inactive)
CCCCOc1ccc(-c2nnc(-c3ccco3)o2)cc1 | 3.14% (inactive)
CC(C)(C)c1ccccc1NC(=O)CN1C(=O)NC2(CCCC2)C1=O | -2.93% (inactive)
O=C1NN(c2ccccc2)C(=O)/C1=C/c1ccc(-c2cccc(C(=O)O)c2)o1 | 5.88% (inactive)
Cc1ccc(NC(=S)NC(NC(=O)Cc2cccc3ccccc23)C(Cl)(Cl)Cl)cc1 (centres undefined) | 16.6% (active)
O=C(Nc1ccc(C(=O)O)cc1)/C(=C/c1ccc([N+](=O)[O-])cc1)NC(=O)c1ccccc1 | -0.04% (inactive)
Cc1cc(C)c(C(N)=O)c(Cl)n1 | -1.75% (inactive)
COCCNC(=O)C1CCN(C(=O)C2CC(=O)N(c3ccc(C)cc3)C2)CC1 (centres undefined) | -0.32% (inactive)
O=C(N/N=C\C1CC=CCC1)c1ccc(Br)o1 (centres undefined) | 2.42% (inactive)
Cc1ccc2c(CN3CCN(S(=O)(=O)c4ccccc4C(F)(F)F)CC3)cc(=O)oc2c1 | 16.8% (active)
NS(=O)(=O)c1ccc(CCNC(=O)COC(=O)COc2cccc(C(F)(F)F)c2)cc1 | -0.82% (inactive)
O=C(/C=C/c1ccc(F)cc1)NC(=S)NNC(=O)c1cccnc1 | 24.8% (active)
CCOC(=O)c1ccc[n+](CC(=O)Nc2ccccc2OC(F)F)c1 | -3.16% (inactive)
COCC(=O)Nc1c(I)c(C(=O)NCC(O)CO)c(I)c(C(=O)N(C)CC(O)CO)c1I (centres undefined) | -5.4% (inactive)
COc1ccc2nc(NC(=O)NC3CCCCC3)sc2c1 | 0.1% (inactive)
CC(C)Cn1c(N)c(C(=O)COC(=O)CN2C(=O)C3CC=CCC3C2=O)c(=O)n(C)c1=O (centres undefined) | -0.85% (inactive)
COc1ccc(OC)c(NC(=O)CN(Cc2ccc(Cl)cc2)S(C)(=O)=O)c1 | 0.99% (inactive)
Cc1ccccc1/C=C\c1nc(O)c([N+](=O)[O-])c(=O)[nH]1 | -3.61% (inactive)

SMILES | inhibition
Cc1cc(-c2csc(N)n2)c(C)n1-c1ccccc1 | 25.1% (active)
CCOc1ccc(C2/C(=C(/O)c3ccc4c(c3)CC(C)O4)C(=O)C(=O)N2CCCn2ccnc2)cc1 (centres undefined) | 9.12% (inactive)
CCOc1ccc(NC(=O)CN(C)CC(=O)NC(C)c2ccccc2)cc1OCC (centres undefined) | -1.29% (inactive)
COC(=O)CCCC1=CC2=C(c3ccccc3)C(=O)C(C)(OC(=O)C3CCCC3)C(=O)C2=CN1c1ccc(OC)cc1 (centres undefined) | -4.53% (inactive)
COCCCNC(=O)C1CC(=O)N(c2ccc(C)cc2)C1 (centres undefined) | 73.3% (active)
Cc1noc(/C=C/c2ccco2)c1S(=O)(=O)N1CCC(C(=O)Nc2ccc(Cl)cn2)CC1 | 0.73% (inactive)
N=c1n(Cc2ccc(Cl)cc2)c2ccccc2n1CC(O)c1ccco1 (centres undefined) | 21.9% (active)
Cc1cccc(Nc2nnc(SCC(=O)c3c(N)n(C4CC4)c(=O)[nH]c3=O)s2)c1C | -0.71% (inactive)
Cc1ccc(-c2nc3ccccc3[nH]2)cc1N | -2.81% (inactive)
NC(=O)c1ccsc1NC(=O)c1ccco1 | 1.47% (inactive)
COc1ccc(NS(=O)(=O)c2ccc(C)c(C(=O)NCC(c3cccs3)N3CCOCC3)c2)cc1 (centres undefined) | -0.23% (inactive)
Cc1ccc(-n2nc3ccc(NC(=O)/C=C/c4ccco4)cc3n2)cc1C | 19.2% (active)
Cc1cc(Nc2ccccc2)n(C(=O)c2ccc(N)cc2)n1 | 22.3% (active)
Cc1ccc2c(c1)NCC(C(=O)NC1CCC(C)CC1)O2 (centres undefined) | -3.3% (inactive)
COC(=O)C1=C(O)/C(=C/c2ccc(OCC(=O)Nc3ccccc3)cc2)N=C1C | 1.71% (inactive)
Cc1ccccc1/[N+]([O-])=C/c1ccncc1 | -3.82% (inactive)
O=C(c1ccc(Cl)nc1)N1CCN(S(=O)(=O)c2ccc3c(c2)OCCO3)CC1 | 1.34% (inactive)
COC(=O)c1c(C)c(C)nc(N)c1C#N | -0.85% (inactive)
Cc1ccc(NC(=O)CN(C)C(=O)COC(=O)c2nccnc2N)cc1 | 6.11% (inactive)
CC(C)=CC(=O)Nc1nnc(-c2ccc(F)cc2)s1 | -5.78% (inactive)
COc1cc2nc(Cl)nc(NCCO)c2cc1OC | -3.14% (inactive)
COc1ccc(C(=O)Nc2ncc3c(n2)-c2ccccc2CC3)cc1 | -1.56% (inactive)
O=C(NCC(c1ccco1)N1CCc2ccccc2C1)c1ccccc1Cl (centres undefined) | -5.84% (inactive)
CC(=O)NCc1ccc(-c2csc(NC(=O)CCCc3nc4ccccc4c(=O)[nH]3)n2)cc1 | -1.25% (inactive)
Cc1ccc(S(=O)(=O)N(C)c2ccc(OCC(=O)NC3=NCCS3)cc2)cc1 | -1.97% (inactive)
C#CCOCCOCCOCCNc1nc(N2CCN(C(=O)Cn3cc(CCCCN)nn3)CC2)nc(N2CCN(C(=O)[C@H](CCCCN)n3cc(CCC(=O)O)nn3)CC2)n1 | -0.58% (inactive)
CN(C)[C@@H]1C(=O)C(C(N)=O)=C(O)[C@@]2(O)C(=O)C3=C(O)c4c(O)ccc(Cl)c4[C@@H](O)[C@H]3C[C@@H]12 | 5.56% (inactive)
